# From PubChem BioAssay AID434970 (Sanford-Burnham Center for Chemical Genomics, 2010)
# Out of some 11,000 compounds screened, about 310 (2.8%) were called active. No stated cut-off is given here; in the data, active means activity change below about -85%; inactive means the rest. Many of the other results were omitted from the sample, so actives are more common in it than they were.
# System: intestinal alkaline phosphatase [Mus musculus]
# Assay: activators of mouse IAP, confirmation, biochemical, luminescence, single concentration (AID 434970)
# Conditions: purified mouse IAP, CDP-Star luminescence, 30 min, at 10 µM; activation factor: measured here: IAP activation factor, stronger effect = higher value; activity change, negative = activation: stronger effect = lower value
SMILES,activation factor,"activity change, negative = activation"
CC(C)c1ccc(NC(=O)C2CC(=O)Nc3nc4ccccc4n32)cc1 (stereo not drawn),2.38,-138% (active)
CCN(CC)CCNC(=O)C1c2ccccc2C(=O)N(CCOC)C1c1ccc(F)cc1 (stereo not drawn),0.972,2.85% (inactive)
CC(NC(=O)CCSc1nc(-c2ccc3c(c2)OCO3)cc(C(F)(F)F)n1)c1ccccc1 (stereo not drawn),0.978,2.2% (inactive)
Cc1cc(C)c(NC(=S)NC(NC(=O)c2ccccc2)C(Cl)(Cl)Cl)c(C)c1 (stereo not drawn),1.28,-28.3% (inactive)
Cc1oc(-c2cccs2)nc1CSCC(=O)NC1CC1,0.893,10.8% (inactive)
S=C(NCCCc1ccccc1)Nc1ccc(Br)cc1,1.72,-71.9% (inactive)
CC(C)=CCC/C(C)=C/CNC(=O)C[C@H]1C[C@H](C(=O)N(C(C)C)C(C)C)[C@@]2(C)c3[nH]c4ccc(Cl)cc4c3CCN2C1=O,1.25,-25.1% (inactive)
O=C(Nc1ccccc1Cl)C1CCN(Cc2cnn(-c3ccccc3)c2-n2cccc2)CC1,1.02,-1.6% (inactive)
COc1ccc(CN(C(=O)c2ccco2)C2CC(C)N(C)CC2C)cc1 (stereo not drawn),0.982,1.75% (inactive)
COc1ccc(S(=O)(=O)Nc2cc(C(C)C)c(O)cc2C)cc1,0.996,0.45% (inactive)
COc1ccc(NC(=O)NC23CC4(C)CC(C)(CC(C)(C4)C2)C3)cc1,2.08,-108% (active)
COc1ccc2[nH]c3c(c2c1)CCN1C(=O)C(CC(=O)NC/C=C(\C)CCC=C(C)C)C[C@H](C(=O)N(C(C)C)C(C)C)[C@@]31C (stereo partly drawn),2,-100% (active)
C#CCOCCOCCOCCNc1nc(N2CCN(C(=O)CCCCCCCCCCNC(=O)[C@@H](CCSC)n3cc(CCO)nn3)CC2)nc(N2CCN(C(=O)CCCCCCCCCCNC(=O)[C@H]([C@@H](C)CC)n3cc(CCCCN=C(N)N)nn3)CC2)n1,22.1,-2110% (active)
Cc1cc(C)cc(NC(=O)Nc2ccc3c(c2)N(C)C(=O)CS3)c1,2.54,-154% (active)
CC(C)C(NC(=S)NCc1ccccc1)C(=O)O (stereo not drawn),0.93,7% (inactive)
CC(C)(C)c1nc(NC(=O)Nc2ccccc2)sc1Br,2.12,-112% (active)
CCOn1c(=O)c(-c2ccc(Cl)cc2)[n+]([O-])c2ccccc21,0.944,5.65% (inactive)
FC(F)(F)c1ccc(NC(=S)NCc2ccccc2)cc1,1.41,-41% (inactive)
CC(C)[C@H]1COCCS(=O)(=O)N1Cc1ccccc1-c1cccc2c1oc1ccccc12,0.927,7.3% (inactive)
COc1cc(NC(=O)NCC2CCN(Cc3ccccc3Cl)CC2)cc(OC)c1OC,2.47,-148% (active)

SMILES,activation factor,"activity change, negative = activation"
COc1ccc(OC)c(S(=O)(=O)N2CCC(C(=O)Nc3cccc(C(F)(F)F)c3)CC2)c1,1.61,-60.9% (inactive)
COc1cccc(CN(CC(=O)NC2CCCC2)C(=O)Cn2nnc(-c3cccs3)n2)c1,1.07,-7.3% (inactive)
O=C(CSc1nnc(-c2ccco2)n1Cc1ccco1)NCc1ccccc1,1.11,-11.1% (inactive)
CCN(CC)S(=O)(=O)c1ccc(NC(=O)Cn2c(=O)sc3ccccc32)cc1,1.31,-30.9% (inactive)
CCc1cccc(CC)c1NC(=O)CN1C2CCCC1CC(NC(=O)Nc1cccc(OC)c1)C2 (stereo not drawn),2.36,-136% (active)
CCOc1ccc(NC(=O)Nc2ccc3c(c2)N(C)C(=O)CS3)cc1,1.29,-29.2% (inactive)
CCCCC1=CC2=C(c3ccco3)C(=O)C(C)(OC(=O)c3ccc(OC)cc3)C(=O)C2=CN1Cc1ccc2c(c1)OCO2 (stereo not drawn),0.503,49.7% (inactive)
CN(C)S(=O)(=O)n1cnc(-c2ccccc2)c1-c1ccccc1,1.06,-5.85% (inactive)
O=C(CN1CCCCCC1)Nc1ccccc1F,0.954,4.6% (inactive)
N#Cc1nc(-c2ccc(Cl)cc2)oc1NCc1ccco1,0.952,4.8% (inactive)
Cc1cc2c(ncn2C)c(NS(=O)(=O)c2cc(Cl)ccc2Cl)c1C,0.946,5.45% (inactive)
COc1ccc(CCNC(=O)c2ccc(Cl)cc2)cc1,1.08,-8.2% (inactive)
CCOC(=O)C1=CN(Cc2cccc(F)c2)S(=O)(=O)NC1c1ccc(Br)cc1F (stereo not drawn),0.921,7.85% (inactive)
Cc1ccc(CNC(=S)NC2CCC(C(C)(C)C)CC2)cc1 (stereo not drawn),2,-99.9% (active)
Fc1ccccc1CNC(=S)Nc1ccc(Cl)cc1,1.38,-38.1% (inactive)
O=C1NC2(CCCCC2)C(=O)N1c1ccccc1,1.08,-7.85% (inactive)
Cc1cccc(Cn2cnc3c(NS(C)(=O)=O)c(C)c(C)cc32)c1,1.13,-12.6% (inactive)
CCC(C)(C)NC(=O)C(c1ccccc1)N(C(=O)c1csnn1)C1CC1 (stereo not drawn),0.99,1% (inactive)
COc1cc(NC(=O)NCC2CCN(Cc3ccccc3F)CC2)cc(OC)c1,2.67,-167% (active)
